This is an account of results in PubChem BioAssay AID1845227 (National Center for Advancing Translational Sciences (NCATS), 2023).

Records with an inconclusive call do not appear. Unmarked numbers belong to inactive results. Calls of active or inactive are those of the source. Calls come from the whole dose curve; as a rule, active = well fitted inhibition curve with a large enough effect; inconclusive = small, poorly fitted or top-dose-only effect; inactive = no such curve, though single readings can be large or run the other way.
Potency is the fitted concentration of half-maximal effect.

The assay addresses Luciferin 4-monooxygenase (Photinus pyralis) (UniProt P08659). The experiment in a line: Confirmatory firefly luciferase (FLuc) qHTS assay for identification of artifact compounds.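 For activity change, negative = inhibition: 0% = DMSO and -100% = no enzyme control.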 Particulars: purified FLuc enzyme, luminescence, 5 min; series mostly up to 38.9 µM; activity change, negative = inhibition: at the top concentration. The procedure, abridged:
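Compounds mixed 15 min with 10 uM luciferin/10 uM ATP, then 10 nM firefly luciferase added for 5 min at pH 7.6. Luminescence percent inhibition, scaled to no-enzyme and DMSO controls, fitted to Hill equation.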
In general terms: In qHTS, concentration-response curves come from the screen itself.
Take `CCOC(=O)c1ccccc1Nc1cc(C)nc2nc(-c3ccco3)nn12`: the “activity change, negative = inhibition” value is 4.05%.

Take `CCc1ccc(S(=O)(=O)c2nnn3c2nc(N2CCOCC2)c2sccc23)cc1`: the “activity change, negative = inhibition” value is 0.839%. `O=C(NCCS(=O)(=O)N1CCN(c2ccc(F)cc2)CC1)C1CC(=O)N(c2ccc(F)cc2)C1` (stereo not drawn): the “activity change, negative = inhibition” value was 32.6%. Regarding `Nc1ncnc2c1ncn2[C@@H]1O[C@H](COP(=O)(O)OP(=O)(O)OC[C@H]2OC(O)[C@H](O)[C@@H]2O)[C@@H](O)[C@H]1O` (stereo partly drawn), the “activity change, negative = inhibition” value was 135%. For `COC(=O)CN1C(=O)[C@@H]2[C@H](C1=O)[C@@H]1CC(C(=O)OC)=C[C@@H](C(=O)OC)C3C1=C(C(=O)C31CCCCC1)[C@@H]2C` (stereo partly drawn), the “activity change, negative = inhibition” value was -1.19%. Still for that read-out and setting: with `Cc1ccc(C)c(NC(=O)Cn2c(=O)n(-c3ccc(CC(=O)NCC4CCCO4)cc3)c(=O)c3ccccc32)c1` (stereo not drawn) the figure was -0.476%. On to `O=C1c2ccccc2C(=O)N1c1cccc2cnccc12`, for which the “activity change, negative = inhibition” value is 1.35%. Turning to `Cc1ccc(-c2nc(S(=O)(=O)c3ccc(C)cc3)c(N3CCCCC3)o2)cc1`, the “activity change, negative = inhibition” value is -2.08%. For the compound `CCN(Cc1cccc(S(=O)(=O)O)c1)c1ccc(C(=C2C=CC(=[N+](CC)Cc3cccc(S(=O)(=O)O)c3)C=C2)c2ccccc2S(=O)(=O)[O-])cc1`, the Potency is 12.2 µM (active).

For the compound `CC(C)c1ccc(Cn2c(COc3ccccc3)nc3ccccc32)cc1`, the “activity change, negative = inhibition” value is -14.1%. With `Cc1ccc2nc(-c3cccs3)c(Nc3ccccc3)n2c1`, the “activity change, negative = inhibition” value was -9.97%.

With `CNc1cccc(S(=O)(=O)N2CCCN(S(=O)(=O)c3ccc4c(c3)OCCO4)CC2)c1`, the “activity change, negative = inhibition” value is -3.42%. Regarding `Cc1ccc(-c2nc(S(=O)(=O)c3ccc(Cl)cc3)c(N3CCCCC3)o2)cc1`, the “activity change, negative = inhibition” value was 2.47%.
